Experimental findings from PubChem BioAssay AID720519 (National Center for Advancing Translational Sciences (NCATS), 2013) are described below.

Inconclusive results are not listed. Unmarked numbers belong to inactive results. Calls come from the whole dose curve; as a rule, active = well fitted activation curve with a large enough effect; inconclusive = small, poorly fitted or top-dose-only effect; inactive = flat fitted curve, though single readings scatter.

The nature of the test: qHTS for Inhibitors of Cell Surface uPA Generation: Confirmatory Assay for Cherry-picked Compounds. Note: 0% is about no effect. Particulars: cell surface uPA activity generation, qHTS confirmation; series mostly up to 115 µM; inhibition: at the top concentration. From the text: The overall objective of this project is to perform a quantitative high throughput screen (qHTS) to identify novel compounds that inhibit the generation of cell surface urokinase activity. The urokinase plasminogen activator (uPA) is one of the two primary endogenous systems that mediate plasminogen activation into plasmin. Members of this system, including uPA and its receptor (uPAR), are overexpressed in several malignant tumors. This system plays a major role in adhesion, migration, invasion and metastasis of cancer cells. Small molecule inhibitors of the uPA system will serve as probes to understand the molecular mechanisms of the uPA cascade and better understanding the micro-environmental circumstances that facilitate the activation of plasminogen by uPA, and finally may provide novel candidate agents for anticancer drug therapy.
[…] […] Upon inhibition of the uPA activation cascade, the subsequent cell surface uPA activity-dependent translocation of LF into the cytoplasm is inhibited. ATP-Lite is used to measure intracellular ATP concentrations (measure cell viability) which remain increased if LF entry into the cytoplasm is inhibited. This validation assay was performed using a small set of cherry picked compounds. Activation of cell viability (increase in luminescence signal) due to inhibition of the cell surface uPA generation is the desired outcome of this assay.
NIH Chemical Genomics Center [NCGC]
NIH Molecular Libraries Probe Centers Network [MLPCN]
Assay Submitter (PI): Thomas Bugge, National Institute of Dental and Craniofacial Research, NIH
Cultured RAW 264.7 were dispensed into 1536-well clear bottom, white walled tissue culture plates at a density of 4000 cells/well and were incubated overnight (12-16 h) at 37 C in a 5% CO2 incubator. Serially diluted compounds (1:5 dilution) in 23 nl DMSO were added to cells (0.0024 uM to 3.83 uM final concentration). […] Compound and reagent-treated plates were incubated for 24 h at 37 C in a 5% CO2 incubator. Three microliter of PerkinElmer ATPlite was then added to each well and luminescence was detected using the PerkinElmer ViewLux plate reader for a 5 sec exposure.
As for `C[N+]1(CC(O)c2ccccc2)CCCCCC1` (stereo not given), the inhibition (commonly the change of the read-out against control, counted positive when it falls) was -0.146%.

As to `CCN(c1ccc(OC)cc1)S(=O)(=O)c1ccc2c(c1)NC(=O)CS2`, the “inhibition” value was -2.56%. With `CN1CCN(C2=Nc3ccccc3Oc3ccc(Cl)cc32)CC1` the figure was 0.247%. As to `C[C@]12CCC(O)CC1CCC1C2CC[C@]2(C)C(c3cc(C(F)(F)F)n[nH]3)CCC12` (stereo not given in full), the “inhibition” value was -3.84%. Under `CC(C)Cn1cnc2c1c(=O)[nH]c(=O)n2Cc1ccccc1` stands 1.57%.

Take `COc1ccc(-c2cc3nc(C)cc(-c4ccc(OC)cc4)n3n2)cc1`: the “inhibition” value was -1.98%. Under `O=C(O)c1ccc(-n2nnnc2SCc2cccc(Br)c2)cc1` stands -2.5%; under `CCCCN(CC(=O)Nc1cccc(S(=O)(=O)N2CCCC2)c1)Cc1nc2ccccc2c(=O)[nH]1`, -3.5%. With `O=C(/C=C/c1cccc(Oc2ccccc2)c1)N1CCOCC1`, the “inhibition” value is 0.233%.

Take `Cc1ccc(CC2CC(=O)N(c3cc(C)ccc3C)C2=O)cc1` (stereo not given): the “inhibition” value was 3.02%.

As for `COCCNC(=O)COCc1cc(-c2ccc3c(c2)OCO3)on1`, the “inhibition” value was -2.16%. For `COc1ccc([C@H]2[C@H](C(=O)OC(C)(C)C)N3N=Cc4ccccc4C3C23C(=O)c2ccccc2C3=O)cc1OC` (stereo not given in full), the “inhibition” value is -3.34%. In the case of `Cc1[nH]c(=O)[nH]c(=O)c1S(=O)(=O)N1CCCc2ccccc21`, the “inhibition” value was -1.5%. With `CC(O)[C@H]1CNC(=O)C(=O)N1CCc1cccc(F)c1` (stereo not given in full) the figure was 0.53%; with `Cc1ccc(/C=N/NC(=O)c2ccc3nc[nH]c3c2)s1`, -2.96%. With `O=C(NC(=S)Nc1c(F)cc(F)cc1Br)c1ccc2c(c1)OCCO2` the figure was 0.29%.

Take `COc1cc(NC(=O)COC(=O)c2cc(S(=O)(=O)N3CCCCC3)ccc2Cl)c(C)cc1[N+](=O)[O-]`: the “inhibition” value was 0.838%. `CCOc1ncccc1C(=O)NCc1ccccc1Cl`: the “inhibition” value is 0.688%. Under `COc1ccc(CCNC(=O)CSc2nc(N)c3c(C)c(C)oc3n2)cc1OC` stands -2.04%; under `Cn1c(=O)n(CC(=O)O)c(=O)c2c1nc1n2CCCN1CCc1ccccc1`, -2.69%. As for `O=C(Nc1ccc(Cl)cc1)Nc1nnc(-c2ccncc2)s1`, the “inhibition” value was -3.24%. `COc1ccc2nc(SC(C)C(=O)NC3(C#N)CCCCC3)[nH]c2c1` (stereo not given): the “inhibition” value was -2.91%. With `COC(=O)/C(C#N)=C\c1c(OC)[nH]c2ccccc12`, the “inhibition” value is -0.852%. Under `CCCCCN(C(=O)CCC(=O)OCCOc1cccc(Cl)c1)c1c(N)n(CCCC)c(=O)[nH]c1=O` stands -1.16%. With `CC1CCCC(NC(=O)CNC(=S)N(Cc2ccccc2)Cc2cccs2)C1C` (stereo not given), the “inhibition” value is -2.48%. With `Cc1nn(-c2ccc(F)cc2)c(C)c1NS(=O)(=O)c1ccc(Cl)cc1` the figure was -2%; with `COc1cc2oc(=O)ccc2cc1[C@H](O)[C@@H](O)C(C)(C)O`, -1.24%. With `CCC1=NN(C(=O)C(=O)Nc2ccc(OC)cc2)C(O)(C(F)(F)F)C1` (stereo not given) the figure was -1.82%. With `COCCn1c(SCC(=O)Nc2ccc(F)cc2)nc2ccccc2c1=O` the figure was 5.44%. Regarding `CC(Sc1nnc2ccccn12)C(=O)NCc1ccc2c(c1)OCO2` (stereo not given), the “inhibition” value was 0.214%. With `Cc1ccc(C23CC4CC(CC(C(=O)NN)(C4)C2)C3)cc1` the figure was -2.44%. On to `CC(=O)c1ccc(NC(=O)CN2CCN(c3ccccc3)CC2)cc1`, for which the “inhibition” value was -2.52%. Under `CC1(C)CC2(CC(c3ccccc3)Oc3cc(O)ccc32)NC(=S)N1` (stereo not given) stands -1.51%; under `Cc1cc(C)cc(NC(=O)Cc2ccc(NC3=NC4CS(=O)(=O)CC4S3)cc2)c1` (stereo not given), 0.308%.

With `CCN(CC)CCCNC(=O)c1cn(C)c(=O)c2c1c1ccccc1n2C`, the “inhibition” value was 5.19%. With `CN(CCCNC(=O)Cn1cccc1C(=O)c1ccccc1)C1CCCCC1` the figure was -3.4%; with `Cc1cc(C)c(NC(=O)Cn2nnc(C(=O)NCc3ccc4c(c3)OCO4)c2N)c(C)c1`, 3.61%. As to `Cc1c(NC(=S)Nc2ccc(Cl)cc2)c(=O)n(-c2ccccc2)n1C`, the “inhibition” value was -0.742%.

Turning to `Cc1cccc(C(=O)NCC(=O)OCC(=O)NC2CCCCCCC2)c1`, the “inhibition” value was 1.31%. With `COc1ccc(NC(=O)c2nn(C)c3c2CS(=O)(=O)c2ccccc2-3)cc1` the figure was -1.07%.
